Bioassay records as filed in PubChem.
SENP7 block: inhibitors of human SENP7 protease | Q9BQF6 | recombinant SENP7, Z-RLRGG-aminoluciferin luminescence, 40 min | inhibition, % at 5 µM | hit rate 1.5% among 330,000;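 active = inhibition above about 50% at the single test dose, limit read from the data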
PPC-1+TRAIL kill: PPC-1 cancer cell killing with TRAIL present; PPC-1 cells + TRAIL, ATPLite viability luminescence; cell killing (% activity), % at 4 µM or 5 µM; hit rate 0.41% among 220,000; AID 1443;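 active = cell killing above 50% in the first pass at 4 µM, then a duplicate retest at 5 µM averaging 50% or more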
SENP6 inh: inhibitors of human SENP6 protease; inhibition, % at 10 µM; AID 2599; Recombinant SENP6 catalytic domain, aminoluciferin luminescence; Q9GZR1; hit rate 1.8% among 330,000;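 active = inhibition above about 50% at the single tested dose, limit read from the data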
Target sequence (Q9GZR1 628-1112 limits assumed): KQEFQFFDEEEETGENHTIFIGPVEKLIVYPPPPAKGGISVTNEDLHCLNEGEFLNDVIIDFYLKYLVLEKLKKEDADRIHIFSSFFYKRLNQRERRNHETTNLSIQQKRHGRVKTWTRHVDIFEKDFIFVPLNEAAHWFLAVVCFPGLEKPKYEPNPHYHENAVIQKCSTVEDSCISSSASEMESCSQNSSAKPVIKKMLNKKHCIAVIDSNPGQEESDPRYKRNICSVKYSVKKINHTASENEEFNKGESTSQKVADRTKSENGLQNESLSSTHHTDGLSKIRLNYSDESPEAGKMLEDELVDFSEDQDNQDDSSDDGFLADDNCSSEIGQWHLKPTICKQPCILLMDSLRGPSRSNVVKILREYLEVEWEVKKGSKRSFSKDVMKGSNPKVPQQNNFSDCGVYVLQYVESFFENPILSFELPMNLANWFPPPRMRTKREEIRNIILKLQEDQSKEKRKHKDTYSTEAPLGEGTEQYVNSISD
TRAIL sens C8: caspase-8 TRAIL sensitization; hit rate 1% among 360,000; NB7+C8 cells + TRAIL, ATPlite viability luminescence; inhibition (viability loss, TRAIL sensitization), % at 10 µM; AID 624354;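 active = compounds causing at least 50% loss of cell viability in the single-dose screen, relative to plate controls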
SENP8 block-1: blocks the human protease SENP8. AID 2540. inhibition, % at 10 µM. purified SENP8, Z-RLRGG-aminoluciferin cleavage, luminescence. Q96LD8. hit rate 1.2% among 330,000; in the data active = inhibition above about 50%
SENP8 block-2: blocks human SENP8 cleavage of Nedd8 substrate. recombinant SENP8, Nedd8 substrate fluorescence. inhibition, % at 20 µM. hit rate 0.64% among 360,000. AID 602440; in the data active = inhibition mostly above about 40%, no sharp cut-off; inactive = mostly below about 27%
PPC1 cytotox: PPC-1 cell cytotoxicity; shares compounds with PPC-1+TRAIL kill; cytotoxicity, % at 5 µM; hit rate 50% among 1,200; PPC-1 viability, ATPlite luminescence, overnight; AID 1447;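 active = reconfirmed compounds whose average cytotoxicity reaches 50% or more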
Large screens that a line does not name were inactive (follow-up assays come after a bar, where shown). Shown are actives, neighbours in structure and some others; about 3% of the full set was active somewhere.

COc1ccc(/C=C\c2nc(=O)c3ccccc3o2)cc1	SENP7 block 62.8, PPC-1+TRAIL kill 60.0, SENP6 inh 72.2, TRAIL sens C8 60.6, SENP8 block-1 66.2 | PPC1 cytotox 56.6
O=C(Nc1ccc2c(c1)OCCO2)C(c1ccnc2ccccc12)N1CCN(C/C=C/c2ccccc2)CC1 (stereo unspecified)	none (no result: SENP7 block, PPC-1+TRAIL kill, SENP6 inh, SENP8 block-1)
Cc1ccc(S(=O)(=O)N(CCC(=O)NCC(c2ccccc2)N(C)C)c2ccccc2)cc1 (stereo unspecified)	none (no result: SENP7 block, PPC-1+TRAIL kill, SENP6 inh, SENP8 block-1)
Cc1nn(C(C)(C)C)c(C)c1/C=N/OC(=O)Nc1ccc(Cl)cc1	PPC-1+TRAIL kill 85.4, TRAIL sens C8 88.3 | PPC1 cytotox 86.2
CC(C)Cn1c(SCC(=O)NCc2ccc(Cl)cc2)nnc1-c1cccc(S(=O)(=O)N2CCOCC2)c1	none | PPC1 cytotox inactive
O=C(Nc1ccc(Oc2ccccc2)cc1)c1csc([C@@H]2O[C@H](CO)[C@H](O)[C@H](O)[C@H]2O)n1	none (no result: SENP7 block, PPC-1+TRAIL kill, SENP6 inh, SENP8 block-1)
Cc1n[nH]c(=O)nc1N1CCN(c2ccccc2)CC1	none | PPC1 cytotox inactive
O=[N+]([O-])c1cc(CN2CCOCC2)c2cccnc2c1O	none (no result: SENP7 block, SENP6 inh, TRAIL sens C8, SENP8 block-1, SENP8 block-2)
C=CCNC(=S)Nc1cccc2ccccc12	none
Cc1ccc(N2C(=O)Nc3ccccc3C2(O)C(=O)N2CCN(c3ccccn3)CC2)cc1C (stereo unspecified)	none | PPC1 cytotox inactive
CCCn1nnnc1NCc1ccccc1OCc1cccs1	none | PPC1 cytotox inactive
c1ccc(C2Nc3cccc4cccc(c34)N2)cc1	none (no result: PPC-1+TRAIL kill)
CCN(CC)c1ccc(NC(=O)c2ccco2)cc1	PPC-1+TRAIL kill 58, TRAIL sens C8 62 | PPC1 cytotox 61
CC1CCN(c2ccc3c(c2)S(=O)(=O)c2cccc(C(=O)NC4CC4)c2C3=O)CC1	none (no result: PPC-1+TRAIL kill)
CCCn1c(NC(=O)c2ccccc2)nc2ccccc21	none | PPC1 cytotox inactive
CCOC(=O)c1c(C)nc2c(c1-c1ccccc1)C(=O)CC(C)(C)C2	none
Cc1c(C(=O)NC2CCC(C)CC2)oc2ccccc12 (stereo unspecified)	none (no result: PPC-1+TRAIL kill)
CCCNC(=O)c1oc2ccc3c(c2c1C)C(=O)CC(C)(C)O3	PPC-1+TRAIL kill 51.6, TRAIL sens C8 52.0 | PPC1 cytotox inactive
CCOc1ccc(N2C(=O)CC(SCCN)C2=O)cc1 (stereo unspecified)	none | PPC1 cytotox inactive
Cc1ccc(C(=O)O/N=C/c2c(N3CCOCC3)n(C)c3ccccc23)cc1	none | PPC1 cytotox inactive
CCCCCCOc1ccc(N2C(=O)CC(SCCN)C2=O)cc1 (stereo unspecified)	none (no result: PPC-1+TRAIL kill)
CCOc1ccc(OCCC(=O)N(CCCOC)c2c(N)n(Cc3ccccc3)c(=O)[nH]c2=O)cc1	none (no result: PPC-1+TRAIL kill)
Cc1ccc(NCc2ccccc2O)c(C)c1	none | PPC1 cytotox inactive
COc1cccc(C(=O)NCCS(=O)(=O)N(C)Cc2ccccc2)c1	none (no result: PPC-1+TRAIL kill)
CN1C[C@@H]2[C@@H]3C(=O)N(C)C(=O)[C@@H]3[C@](C)(C1=O)N2C(=O)c1ccc(F)cc1	none (no result: SENP7 block, PPC-1+TRAIL kill, SENP6 inh, SENP8 block-1)
Cc1ccc(C)c(OCCC(=O)OCC(=O)NNC(=O)c2ccccc2)c1	none (no result: PPC-1+TRAIL kill)
CCC(C)c1ccc(-c2cc(C(=O)OCC(=O)Nc3cc(C)on3)c3ccccc3n2)cc1 (stereo unspecified)	PPC-1+TRAIL kill 82.8, TRAIL sens C8 82.5 | PPC1 cytotox 80.1
COc1cccc(-n2c(O)c(C=NCc3ccccn3)c3ccccc3c2=O)c1	none
Cn1c(=O)c(C(=O)Nc2cnccn2)c(O)c2ccccc21	none (no result: SENP7 block, SENP6 inh, TRAIL sens C8, SENP8 block-1, SENP8 block-2)
O=C1C(=O)c2ccc(-c3ccccc3)cc2-c2ccccc21	SENP7 block 90.5, PPC-1+TRAIL kill 96.9, SENP6 inh 89.2, TRAIL sens C8 93.0, SENP8 block-1 58.0, SENP8 block-2 99.6 | PPC1 cytotox 97.1
CN(C)c1ccc(/C=C/c2nc3ccccc3s2)cc1	SENP7 block 98.8, PPC-1+TRAIL kill 80.7, SENP6 inh 98.6, TRAIL sens C8 91.6, SENP8 block-1 97.0 | PPC1 cytotox 81.0
O=C(Nc1c(-c2ccccc2)[nH][nH]c1=O)c1ccccc1	none (no result: SENP7 block, PPC-1+TRAIL kill, SENP6 inh, SENP8 block-1)
Cc1ccc(NC(=O)c2ccc(OC(=O)c3ccco3)cc2)cc1	none | PPC1 cytotox inactive
CN(C)S(=O)(=O)c1ccc(C(=O)Nc2ccc(S(=O)(=O)NC3=NCCCCC3)cc2)cc1	none | PPC1 cytotox inactive
Cc1ccc2nc(Cl)c(/C=N/Nc3ccc(C(=O)O)cc3)cc2c1	PPC-1+TRAIL kill 87.5, TRAIL sens C8 78.5 | PPC1 cytotox 87.4
O=C(Nc1ccc2ccccc2c1)c1ccccc1Cl	none (no result: SENP7 block, PPC-1+TRAIL kill, SENP6 inh, SENP8 block-1)
